TRHR enhancer = qHTS for Small Molecule Agonists and Allosteric Enhancers of Human TRH Receptor: Primary Screen for Enhancers; enhancement, % at 2 µM; TRHR cells, fluo-8 calcium fluorescence, EC20 TRH enhancement; AID 493056, 2011; 360,000 compounds, 0.66% hits; Thyrotropin-releasing hormone receptor (Homo sapiens), P34981; in the data active = enhancement above about 30%; note: 0% is about no effect
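Enhancer read-out: after compound pinning and an initial kinetic agonist-mode read, an EC20 of TRH (10 nM final) was injected and fluo-8 calcium signal (Ex 480/Em 530) followed at 1 s/cycle for 100 cycles in TRHR-expressing cells.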
D1 antagonist = Antagonist of Human D 1 Dopamine Receptor: qHTS; D(1A) dopamine receptor (Homo sapiens), P21728; HEK293 TREx D1 cells, calcium flux, dopamine EC80; stronger effect = lower value; activity change, negative = inhibition, % at 10 µM; 360,000 compounds, 3.2% hits; in the data active = activity change below about -30%; note: % is set by controls: 0 for no effect and ±100 for the full control effect
Target sequence (P21728 whole entry, looked up): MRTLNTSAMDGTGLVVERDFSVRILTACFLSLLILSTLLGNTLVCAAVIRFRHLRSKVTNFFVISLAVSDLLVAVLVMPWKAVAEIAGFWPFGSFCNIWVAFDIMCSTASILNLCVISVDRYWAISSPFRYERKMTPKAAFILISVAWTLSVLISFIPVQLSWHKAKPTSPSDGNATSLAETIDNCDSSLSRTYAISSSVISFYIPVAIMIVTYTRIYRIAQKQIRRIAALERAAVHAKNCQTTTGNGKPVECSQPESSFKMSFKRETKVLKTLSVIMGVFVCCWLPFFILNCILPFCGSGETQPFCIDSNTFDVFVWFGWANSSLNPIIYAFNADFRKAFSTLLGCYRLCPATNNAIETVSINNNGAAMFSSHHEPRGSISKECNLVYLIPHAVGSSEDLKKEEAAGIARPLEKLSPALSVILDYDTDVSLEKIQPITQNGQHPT
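HEK293 T-REx cells expressing inducible, force-coupled D1 receptor; no-wash Ca dye, 30–90 min RT. Cmpd → 180 s read at 1 Hz → EC80 DA → 180 s read.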
D1 potentiator = Potentiators of Human D1 Dopamine Receptor: qHTS; AID 504651, 2011; HEK293 TREx D1 cells, calcium flux, dopamine EC20 potentiation; potentiation, % at 10 µM; D(1A) dopamine receptor (Homo sapiens), P21728; 360,000 compounds, 0.036% hits; in the data active = potentiation above about 30%; note: 0% is about no effect
D1 ag = Allosteric Agonists of the Human D1 Dopamine Receptor: qHTS; D(1A) dopamine receptor (Homo sapiens), P21728; HEK293 T-REx D1 cells, calcium flux, agonist mode; activation, % at 2 µM; 360,000 compounds, 1% hits; AID 504660, 2011; note: 0% is about no effect
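Tetracycline-induced HEK293 TREx D1 cells, force-coupled to calcium signalling, were dye-loaded with a no-wash calcium kit. Compound was pin-added after a 10 s baseline. Fluorescence was read kinetically at 1 cycle/s for 180 s, with calcium rises flagged as agonism.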
TRHR agonist = qHTS for Small Molecule Agonists and Allosteric Enhancers of Human TRH Receptor: Primary Screen for Agonists; Thyrotropin-releasing hormone receptor (Homo sapiens), P34981; 360,000 compounds, 0.18% hits; activation, % at 2 µM; TRHR cells, calcium flux fluo-8, FDSS agonist mode; note: 0% is about no effect
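Steps: seed TRHR cells overnight; add fluo-8 no-wash Ca dye, RT 30 min–1.5 h; record 10 s baseline; pin-transfer compounds; monitor fluorescence 1 cycle/s for the agonist window. Calcium increases flag candidate agonists.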
The depositor's hits bear a star. This is a sample that favours compounds with a hit; in the whole collection about 4.7% have one here. Cut-off read from the data, not from the text of the source, unless noted: active = activation above about 30%; inactive = the rest.

CCCc1ccc(C(=O)NC(=O)c2ccccc2O)cc1 was read as TRHR enhancer 6.6, D1 antagonist -64.4*, D1 potentiator -5.0, D1 ag 21.5 and TRHR agonist 3.4.
`Clc1ccc(-c2c(C3=NCCCN3)nnn2-c2ccc(Cl)cc2)cc1` gave TRHR enhancer -2.4, D1 antagonist -38.9*, D1 potentiator -6.2, D1 ag 10.5 and TRHR agonist 3.1.
For Cc1ccc(N2CCN(C(=S)c3ccc(N(C)C)cc3)CC2)cc1 the results were TRHR enhancer -5.4, D1 antagonist -11.4, D1 potentiator -4.0, D1 ag 1.3 and TRHR agonist -0.8.
`Cc1ccccc1CSCC(=O)N/N=C/c1cccs1` gave TRHR enhancer -2.0, D1 antagonist -41.3*, D1 potentiator -8.2, D1 ag 5.9 and TRHR agonist 0.0.
Screening Cc1cc(/C=N/Nc2nc(N)ncc2[N+](=O)[O-])c(C)n1-c1cccc(C(F)(F)F)c1 returned TRHR enhancer 4.4, D1 antagonist 2.3, D1 potentiator 1.9, D1 ag 0.5 and TRHR agonist 0.4.
For COc1ccc(NC(=O)CSc2nncn3c2cc2occc23)c(OC)c1 the results were TRHR enhancer -5.6, D1 antagonist -1.9, D1 potentiator -1.4, D1 ag 0.7 and TRHR agonist -0.1.
`COc1ccc(-c2nnc(SCC(=O)NC3CCCC3)nc2-c2ccc(OC)c(OC)c2)cc1OC` gave TRHR enhancer 33.4*, D1 antagonist -7.3, D1 potentiator 2.0, D1 ag 1.1 and TRHR agonist -0.1.
`CCOC(=O)c1nn2c(C(F)(F)F)cc(-c3ccc(OC)cc3)nc2c1Br` gave TRHR enhancer 0.4, D1 antagonist 22.9, D1 potentiator -6.2, D1 ag 34.8* and TRHR agonist 0.2.
O=C(C1CCN(S(=O)(=O)c2cccc3cccnc23)CC1)N1CCCCC1 was read as TRHR enhancer -3.6, D1 antagonist -0.5, D1 potentiator 3.2, D1 ag 4.4 and TRHR agonist -0.1.
Screening COc1ccc(CCC(=O)N2CCN(S(=O)(=O)c3cccc(Cl)c3)CC2)cc1 returned TRHR enhancer 16.1, D1 antagonist -38.5*, D1 potentiator -4.3, D1 ag -0.8 and TRHR agonist -0.7.
For CC(C)(C)CN1CCNC(=O)C1CC(=O)NCCc1cnn(-c2ccccc2)c1 (stereo unspecified) the results were TRHR enhancer 1.7, D1 antagonist -1.1, D1 potentiator -5.2, D1 ag 1.3 and TRHR agonist 0.2.
`O=C(O)c1ccc(-c2ccc(/C=c3/sc4nc5ccccc5n4c3=O)o2)cc1Cl` gave TRHR enhancer 4.7, D1 antagonist -20.2, D1 potentiator -4.7, D1 ag 48.1* and TRHR agonist 55.0*.
Screening COc1ccc(C2CCCN2C(=S)Nc2cccc(C)c2)cc1OC (stereo unspecified) returned TRHR enhancer 2.0, D1 antagonist -59.1*, D1 potentiator 3.0, D1 ag 3.3 and TRHR agonist -1.0.
Screening CN(C)S(=O)(=O)c1ccc2c(c1)N(CC(=O)N1CCC(C(N)=O)CC1)CCS2 returned TRHR enhancer -3.8, D1 antagonist 6.0, D1 potentiator -0.6, D1 ag 3.7 and TRHR agonist 0.6.
For CCN(CC)CC(O)Cn1c(C)c(-c2ccccc2)c2cc([N+](=O)[O-])ccc21 (stereo unspecified) the results were TRHR enhancer 1.5, D1 antagonist 2.1, D1 potentiator -7.6, D1 ag 34.4* and TRHR agonist 3.9.
For O=C(Nc1ccc(N2CCN(C(=O)c3ccccc3F)CC2)cc1)c1ncn[nH]1 the results were TRHR enhancer 33.5*, D1 antagonist 3.2, D1 potentiator 0.3, D1 ag 2.4 and TRHR agonist -0.2.
For Cc1cccc(C)c1Nc1sc(C(=O)c2ccccc2)c(N)c1C(=O)Nc1ccc(F)cc1 the results were TRHR enhancer 1.7, D1 antagonist 2.1, D1 potentiator 2.0, D1 ag 18.1 and TRHR agonist 0.6.
For CCCCN(Cc1ccccc1)S(=O)(=O)c1ccc2c(c1)CCN2C(=O)C1CCC1 the results were TRHR enhancer 3.5, D1 antagonist -2.5, D1 potentiator 0.9, D1 ag 17.6 and TRHR agonist 2.9.
`Cc1cccc(C)c1NC(=O)CSCc1cnn(-c2ccccc2)c1-n1cccc1` gave TRHR enhancer -0.6, D1 antagonist 4.9, D1 potentiator -3.0, D1 ag -1.8 and TRHR agonist -0.7.
Cc1cccc(NC(=O)c2cccc(N3CCCS3(=O)=O)c2)c1 was read as TRHR enhancer -0.5, D1 antagonist 2.9, D1 potentiator 0.7, D1 ag 2.8 and TRHR agonist 0.0.
Cc1cc(=O)[nH]c(SCC(=O)Nc2ccc3c(c2)OCCO3)n1 was read as TRHR enhancer 32.3*, D1 antagonist 6.3, D1 potentiator 3.4, D1 ag 0.9 and TRHR agonist 0.3.
`Cc1ccc(NS(=O)(=O)c2cc(Br)cnc2N)c(Cl)c1` gave TRHR enhancer -0.9, D1 antagonist 5.8, D1 potentiator -4.6, D1 ag 7.7 and TRHR agonist -0.5.
For Cc1[nH]c2ccc(F)cc2c1CCNC(=O)c1cc2cc(Cl)ccc2oc1=O the results were TRHR enhancer 4.5, D1 antagonist -1.4, D1 potentiator -0.8, D1 ag -0.5 and TRHR agonist 0.4.
`CCOc1ccc(C(=O)c2cn(Cc3ccc(Cl)cc3)c3cc(OC)c(OC)cc3c2=O)cc1` gave TRHR enhancer 3.9, D1 antagonist -4.2, D1 potentiator 1.2, D1 ag -1.1 and TRHR agonist -0.3.
COc1ccc2c(c1)c1c(c(=O)n(Cc3ccccc3)c(=O)n1CC(=O)Nc1cc(C)cc(C)c1)n2C was read as TRHR enhancer 2.7, D1 antagonist 2.3, D1 potentiator 0.2, D1 ag 0.7 and TRHR agonist 0.1.
For CNC(=S)N1N=C(c2ccc(C)cc2)CC1c1ccc(N(C)C)cc1 (stereo unspecified) the results were TRHR enhancer -0.2, D1 antagonist -9.7, D1 potentiator 0.6, D1 ag 36.5* and TRHR agonist -0.3.
Screening COc1cccc2sc(N3CCN(C(=O)c4ccc([N+](=O)[O-])o4)CC3)nc12 returned TRHR enhancer 0.3, D1 antagonist 5.2, D1 potentiator 1.1, D1 ag 1.5 and TRHR agonist -1.2.

Compound activity deposited in PubChem by National Center for Advancing Translational Sciences (NCATS).
